“And” between values parts separate entries of the source, which are not always exact repeats. Equal values may be shown once. The panel holds about 83,000 compounds, 20% with a hit somewhere; the sample as a whole holds those more often.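 Step 1: grow cells in 96-well plates. Step 2: add test compound at a single concentration. Step 3: incubate 48 h. Step 4: record percent growth.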 The source made the active and inactive calls. Rule for the calls: active = growth percent below 10; inactive = the rest.
Key:
Experiment in all cases: NCI-60 one-dose screen, 48 h (100 = growth as untreated, 0 = no growth, -100 = all killed)
Conditions in all cases: 10 µM unless noted
HCT-15 colon = test system: HCT-15 colon
HT29 colon = test system: HT29 colon
SNB-75 CNS = test system: SNB-75 CNS
SNB-19 CNS = test system: SNB-19 CNS
U251 CNS = test system: U251 CNS
PC-3 prostate = test system: PC-3 prostate
SK-MEL-5 melanoma = test system: SK-MEL-5 melanoma
UACC-62 melanoma = test system: UACC-62 melanoma
LOX IMVI melanoma = test system: LOX IMVI melanoma
SK-MEL-28 melanoma = test system: SK-MEL-28 melanoma
SK-MEL-2 melanoma = test system: SK-MEL-2 melanoma
EKVX NSCLC = test system: EKVX NSCLC
SN12C renal = test system: SN12C renal
UO-31 renal = test system: UO-31 renal
TK-10 renal = test system: TK-10 renal
ACHN renal = test system: ACHN renal
A498 renal = test system: A498 renal
MOLT-4 leukemia = test system: MOLT-4 leukemia
CAKI-1 renal = test system: CAKI-1 renal
CCRF-CEM leukemia = test system: CCRF-CEM leukemia

Measured: growth

O=C(Nc1ccc(F)cc1)c1cc2cc(Nc3nc(-c4ccccc4)nc4ccccc34)ccc2oc1=O
inactive: HCT-15 colon 112% | HT29 colon 98.4% | SNB-75 CNS 102% | SNB-19 CNS 109% | U251 CNS 97.4% | PC-3 prostate 99.4% | SK-MEL-5 melanoma 105% | UACC-62 melanoma 102% | LOX IMVI melanoma 93.5% | SK-MEL-28 melanoma 111% | SK-MEL-2 melanoma 104% | EKVX NSCLC 108% | SN12C renal 104% | UO-31 renal 83.4% | TK-10 renal 97.3% | ACHN renal 105% | A498 renal 102% | MOLT-4 leukemia 92.9%

C=C(C)[C@@H]1CC[C@]2(C(=O)N3CCN(C)CC3)CC[C@]3(C)[C@H](CC[C@@H]4[C@@]5(C)CC(CCCNC(C)=O)(CCCNC(C)=O)[C@H](OC(C)=O)C(C)(C)[C@@H]5CC[C@]43C)[C@@H]12
inactive: HCT-15 colon 86.8% | HT29 colon 83% | SNB-75 CNS 89.2% | SNB-19 CNS 99% | U251 CNS 98.2% | PC-3 prostate 74.9% | SK-MEL-5 melanoma 91.5% | UACC-62 melanoma 99.3% | LOX IMVI melanoma 97.8% | SK-MEL-28 melanoma 103% | SK-MEL-2 melanoma 112% | EKVX NSCLC 96.4% | SN12C renal 96.5% | UO-31 renal 80.5% | TK-10 renal 109% | CAKI-1 renal 79.3% | A498 renal 109% | CCRF-CEM leukemia 91.8% | MOLT-4 leukemia 85.7%

CCOc1ccc(C(=O)Cc2ccccc2)cc1
inactive: HCT-15 colon 98.2% and 110% | HT29 colon 104% and 111% | SNB-75 CNS 101% and 113% | SNB-19 CNS 101% and 102% | U251 CNS 108% and 101% | PC-3 prostate 102% and 110% | SK-MEL-5 melanoma 106% and 98.5% | UACC-62 melanoma 98.2% and 106% | LOX IMVI melanoma 102% and 106% | SK-MEL-28 melanoma 115% and 109% | SK-MEL-2 melanoma 103% and 118% | EKVX NSCLC 98.5% and 101% | SN12C renal 103% and 105% | UO-31 renal 91.3% and 107% | TK-10 renal 85.1% and 92.3% | CAKI-1 renal 103% and 99.6% | A498 renal 79.6% and 87.5% | CCRF-CEM leukemia 97.6% | MOLT-4 leukemia 94.4% and 99.2%

Cc1ccc(C(=O)c2ccc(CC(=O)N=Nc3c(O)[nH]c4ccc(OC(F)(F)F)cc34)n2C)cc1
inactive: HCT-15 colon 93.3% | HT29 colon 107% | SNB-75 CNS 82.1% | SNB-19 CNS 94% | U251 CNS 97% | PC-3 prostate 98.6% | SK-MEL-5 melanoma 97.3% | UACC-62 melanoma 106% | LOX IMVI melanoma 89.8% | SK-MEL-28 melanoma 99.9% | SK-MEL-2 melanoma 95.9% | EKVX NSCLC 75.5% | SN12C renal 95% | UO-31 renal 72.7% | TK-10 renal 137% | ACHN renal 93.8% | A498 renal 86.7% | CCRF-CEM leukemia 99.1% | MOLT-4 leukemia 89.4%

[2H]C([2H])([2H])Oc1cc(F)ccc1/C=C/C(=O)/C=C(/C=C/c1ccc(F)cc1OC([2H])([2H])[2H])OB(F)F
inactive: HCT-15 colon 25.3% | HT29 colon 32.4% | SNB-75 CNS 81.1% | SNB-19 CNS 56.9% | U251 CNS 31.7% | PC-3 prostate 43.8% | SK-MEL-5 melanoma 30.6% | UACC-62 melanoma 20.9% | SK-MEL-28 melanoma 29.5% | SK-MEL-2 melanoma 48% | EKVX NSCLC 76.6% | SN12C renal 42.6% | UO-31 renal 49.5% | TK-10 renal 43.6% | ACHN renal 14.8% | A498 renal 89%
active: LOX IMVI melanoma 2.12% | CCRF-CEM leukemia 2.38% | MOLT-4 leukemia 1.25%

COc1ccc(C(=O)N/N=C/c2ccc(O)cc2O)cc1Nc1ccnc(C(F)(F)F)c1
active: UACC-62 melanoma 1.67% | LOX IMVI melanoma 8.4% | CCRF-CEM leukemia 5.69%
inactive: HCT-15 colon 40.1% | HT29 colon 37.4% | SNB-75 CNS 26.4% | SNB-19 CNS 34.2% | U251 CNS 28.3% | PC-3 prostate 64.5% | SK-MEL-5 melanoma 24.2% | SK-MEL-28 melanoma 42.9% | SK-MEL-2 melanoma 61.5% | EKVX NSCLC 26.9% | SN12C renal 33.1% | UO-31 renal 30.4% | TK-10 renal 53.4% | CAKI-1 renal 39.3% | A498 renal 55.2% | MOLT-4 leukemia 23.4%

COc1ccc2c(c1)oc1c(C)c3c(c(C)c12)C(=O)N(Nc1ccccc1)C3=O
inactive: HCT-15 colon 105% | HT29 colon 106% | SNB-75 CNS 94.5% | SNB-19 CNS 99% | U251 CNS 108% | PC-3 prostate 109% | SK-MEL-5 melanoma 100% | UACC-62 melanoma 98.5% | LOX IMVI melanoma 100% | SK-MEL-28 melanoma 95.3% | SK-MEL-2 melanoma 99% | EKVX NSCLC 108% | SN12C renal 97% | UO-31 renal 84% | TK-10 renal 114% | CAKI-1 renal 91.5% | A498 renal 117% | CCRF-CEM leukemia 111% | MOLT-4 leukemia 99.8%
